# Source: PubChem BioAssay AID489043 (National Center for Advancing Translational Sciences (NCATS), 2010)
# Results filed as inconclusive are left out. Values without a mark were called inactive. Active and inactive are the calls of the source. Calls come from the whole dose curve; as a rule, active = well fitted activation curve with a large enough effect; inconclusive = small, poorly fitted or top-dose-only effect; inactive = flat fitted curve, though single readings scatter.
# Molecular target: Relaxin receptor 2 (Homo sapiens) (UniProt Q8WXD0)
# Sequence (Q8WXD0 whole entry, looked up): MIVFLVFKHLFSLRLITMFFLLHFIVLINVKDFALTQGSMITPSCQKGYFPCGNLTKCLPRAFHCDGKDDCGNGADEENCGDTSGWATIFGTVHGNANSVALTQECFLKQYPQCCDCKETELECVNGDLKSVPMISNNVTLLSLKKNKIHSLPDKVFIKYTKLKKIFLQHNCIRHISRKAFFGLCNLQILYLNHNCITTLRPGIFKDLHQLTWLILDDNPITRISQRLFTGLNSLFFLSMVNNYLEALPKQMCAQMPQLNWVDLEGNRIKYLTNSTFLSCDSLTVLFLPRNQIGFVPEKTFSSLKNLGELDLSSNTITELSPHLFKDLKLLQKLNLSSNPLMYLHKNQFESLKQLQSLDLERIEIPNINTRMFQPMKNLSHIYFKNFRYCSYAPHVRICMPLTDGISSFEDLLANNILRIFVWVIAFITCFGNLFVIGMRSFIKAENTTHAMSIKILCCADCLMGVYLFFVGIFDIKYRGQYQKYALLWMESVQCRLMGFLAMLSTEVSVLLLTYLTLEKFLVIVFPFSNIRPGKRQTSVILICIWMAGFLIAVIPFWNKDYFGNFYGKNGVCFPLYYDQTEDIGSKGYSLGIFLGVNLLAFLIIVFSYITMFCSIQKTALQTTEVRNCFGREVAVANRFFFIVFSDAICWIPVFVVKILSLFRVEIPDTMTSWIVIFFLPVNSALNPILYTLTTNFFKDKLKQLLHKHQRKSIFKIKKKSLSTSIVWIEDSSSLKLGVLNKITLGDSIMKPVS
# Assay: qHTS Assay for Agonists of the Relaxin Receptor RXFP1: RXFP2 Hit Validation; note: nearly all actives have a fitted effect of over 65% in size
# Details: HEK293 RXFP2 cAMP TR-FRET, 30 min; series mostly up to 115 µM; activation: at the top concentration
# In short: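 TR-FRET cAMP read-out in lysed HEK293 RXFP2 cells, normalized to buffer (basal) and 29 nM porcine relaxin (100%). Compounds 30 min, 37C, with Ro 20174 present. EC50 via standard Hill equation.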
# Potency is the fitted concentration of half-maximal effect.
SMILES,Potency,activation
Cc1cc(NC(=O)c2ccccc2F)nc2c1c(=O)oc1ccccc12,15.4 µM (active),
Cc1cc(C)n(C(=O)CCCn2cc([N+](=O)[O-])cn2)n1,,26.7%
NS(=O)(=O)c1ccc(CCNC(=O)C2CCN(c3ncnc4c3nc3n4CCCCC3)CC2)cc1,38.9 µM (active),
CCN(CC)S(=O)(=O)c1ccc2c(c1)nc(SCc1nc3ccsc3c(=O)[nH]1)n2CC,0.275 µM (active),
NC(=O)c1ccccc1NC(=O)CC12CC3CC(CC(C3)C1)C2,,-2.23% [at 125 µM]
c1ccc(-c2nnc(-c3ccccn3)c(-c3ccccn3)n2)nc1,,-2.34%
CC[N+](CC)(CCCCS(=O)(=O)[O-])CCNP1(=O)C=C(c2ccccc2)OC(c2ccccc2)=C1,34.6 µM (active),
COc1ccc(S(=O)(=O)N2CCOCC2)cc1NC(=O)CSc1nnc2ccccn12,6.15 µM (active),
Nc1ncnc2c1ncn2[C@@H]1O[C@H](COS(=O)(=O)O)[C@@H](O)[C@H]1O,12.3 µM (active),
CN(C)c1ccc(NC(=O)C2C3C=CC(C3)C2C(=O)O)cc1 (stereo not given),,-6.82%
CCC(=O)Nc1ccc(-n2nnnc2SCC(=O)NNC(=O)c2ccco2)cc1,,-5%
O=C(Nc1ccccc1C(=O)NCCN1CCOCC1)c1ccco1,,4.33% [at 125 µM]
Cc1cc(C)nc(/N=C(\N)Nc2ccc(S(=O)(=O)Nc3nccc(C)n3)cc2)n1,34.6 µM (active),
O=C(Nc1ccccc1C(=O)NCc1ccccc1)c1ccco1,,5.45% [at 125 µM]
Cc1ccc(C(=O)Nc2ccccc2C(N)=O)o1,,-1.39% [at 125 µM]
O=c1oc2cc(O)c(Cl)cc2c2ccccc12,6.9 µM (active),
CCN(CC)c1ccc(S(=O)(=O)N2CCOCC2)cc1NC(=O)CSc1nncn1C,12.3 µM (active),
CC(=O)C1C(c2ccccc2)c2c(noc2C)CC1(C)O (stereo not given),,-5.3%
Nc1nnc(CC(=O)N/N=C/c2ccc(-c3ccc(Cl)cc3Cl)o2)s1,,7.15%
CC(C)(C)C(=O)Nc1ccccc1C(=O)NCc1ccco1,,4.53% [at 125 µM]
CCc1cc2c(=O)nc3n(c2s1)Cc1ccccc1/C3=C(/O)c1cccc([N+](=O)[O-])c1,6.16 µM (active),
CN(C)c1ccc(C(=S)N2CCN(S(=O)(=O)c3ccccc3)CC2)cc1,,7.33%
O=C(Nc1ccccc1C(=O)O)c1ccc(NC(=O)C2CC2)cc1,,-15%
CCOC(=O)C1CCN(C(=O)c2cc3c(=O)n4ccccc4nc3s2)CC1,48.9 µM (active),
O=C(Nc1ccccc1C(=O)N1CCCCC1)c1ccco1,,-0.174% [at 125 µM]
Cc1cccc(NC(=O)c2ccccc2NC(=O)c2ccco2)c1,,-1.83% [at 125 µM]
CCOP1(=O)OCC2OC(n3cnc4c(N)ncnc43)C(O)C2O1 (stereo not given),7.76 µM (active),
S=c1nc[nH]c2c1[nH]c1ccccc12,6.9 µM (active),
Cc1cc2nc3ccc(=[N+](C)C)cc-3sc2cc1N,,-5.65%
COc1ccccc1CNS(=O)(=O)c1cc(CN2C(=O)c3cccnc3C2=O)ccc1OC,30.9 µM (active),
